# Where a name gives a salt, the structure may show the parent alone. ± gives the standard deviation of the averaged measurements.
# Experiments:
# Assay in all cases: cell viability (% of vehicle); higher = less cytotoxic
# Conditions in all cases: 10 µM; 72 h
# HCI01 = tested on: HCI01 (cells of a triple-negative basal-like breast cancer xenograft)
# HCI03 = tested on: HCI03 (cells of an ER-positive luminal breast cancer xenograft)
# HCI09 = tested on: HCI09 (cells of a triple-negative luminal androgen receptor type breast cancer xenograft)
# HCI11 = tested on: HCI11 (cells of an ER-positive luminal breast cancer xenograft)
# HCI13 = tested on: HCI13 (cells of an ER-positive luminal breast cancer xenograft)
# HCI16 = tested on: HCI16 (cells of a triple-negative basal-like breast cancer xenograft)
# UCD52 = tested on: UCD52 (cells of a triple-negative basal-like breast cancer xenograft)
# WHIM2 = tested on: WHIM2 (cells of a triple-negative basal-like breast cancer xenograft)
# WHIM30 = tested on: WHIM30 (cells of a triple-negative basal-like breast cancer xenograft)
# 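Also: PDX cells carrying CMV promoter-driven luciferase, viability read as total photon flux per second by IVIS imaging following D-luciferin, vehicle control 0.1% DMSO.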
Structure (SMILES),cell viability (HCI01),cell viability (HCI03),cell viability (HCI09),cell viability (HCI11),cell viability (HCI13),cell viability (HCI16),cell viability (UCD52),cell viability (WHIM2),cell viability (WHIM30)
COc1cc2c(cc1O)CCC1C2CCC2(C)C(O)CCC12 (stereo unspecified) [2-Methoxyestradiol (2-MeOE2)],141 ± 8,110,94.8 ± 12,117,181 ± 10,121,95.1 ± 7.2,114 ± 7,150 ± 22
Cl.Cl.NCCc1cnc[nH]1 [Histamine 2HCl],118 ± 14,129,105 ± 8.2,105,124 ± 16,111,87.8 ± 4.6,81.3 ± 5.9,122 ± 5.2
O=C(O)CCNC(=O)c1ccc(/N=N/c2ccc(O)c(C(=O)O)c2)cc1 [Balsalazide],96.3 ± 18,120,87.6 ± 1.2,91.1,120 ± 6.3,114,93.5 ± 10,98.8 ± 15,110 ± 6.1
Cl.Clc1cccc(Cl)c1NC1=NCCN1 [Clonidine HCl],132 ± 6.9,127,99 ± 9,114,111 ± 6.8,135,94.9 ± 3.3,104 ± 15,124.6 ± 0.22
CN(C)CCC(c1ccccc1)c1ccccn1.O=C(O)C=CC(=O)O (stereo unspecified) [Pheniramine Maleate],111 ± 10,123,108 ± 34,101,94.008 ± 0.0093,132,117 ± 27,97.8 ± 24,124 ± 14
Cl.c1ccc(CC2=NCCN2)cc1 [Tolazoline HCl],94.2 ± 1.9,100,92 ± 13,91.4,118 ± 8.5,115,92.7 ± 2.9,105 ± 5.3,87.3 ± 5
CCOc1cc(CC(=O)NC(CC(C)C)c2ccccc2N2CCCCC2)ccc1C(=O)O (stereo unspecified) [Repaglinide],88 ± 1.1,131,117 ± 15,111,80.3 ± 12,118,80.672 ± 0.07,96.8 ± 5.5,126 ± 18
Cc1noc(NS(=O)(=O)c2ccc(N)cc2)c1C [Sulfisoxazole],89.3 ± 28,121,94.4 ± 8.1,86.9,107 ± 2.8,112,99.8 ± 3.5,84.1 ± 8.8,117 ± 1.3
CC1C(NC(=O)C(=NOC(C)(C)C(=O)O)c2csc(N)n2)C(=O)N1S(=O)(=O)O (stereo unspecified) [Aztreonam],104 ± 4.2,113,96.5 ± 6.8,109,118 ± 15,114,95.9 ± 3,84.4 ± 8.5,123 ± 30
O=C(O)CCC(=O)O.O=C(OC1CN2CCC1CC2)N1CCc2ccccc2C1c1ccccc1 (stereo unspecified) [Solifenacin succinate],90.4 ± 10,107,91.8 ± 7,86.9,118 ± 9.5,104,57.36 ± 0.49,76.8 ± 2.9,87.6 ± 3.7
COC1C(O)CC(=O)OC(C)CC=CC=CC(OC2CCC(N(C)C)C(C)O2)C(C)CC(CC=O)C1OC1OC(C)C(OC2CC(C)(O)C(O)C(C)O2)C(N(C)C)C1O (stereo unspecified) [Spiramycin],133 ± 7.7,125,110 ± 12,116,78.9 ± 20,138,94.4 ± 1.5,149 ± 30,123 ± 5.8
CN1CCC(OC(c2ccccc2)c2ccccc2)CC1.Cl [Diphenylpyraline HCl],86 ± 3.4,99.9,97.7 ± 17,106,97.2 ± 13,91.7,75.5 ± 12,84.7 ± 21,107 ± 14
CN1CCN(c2cc3c(cc2F)c(=O)c(C(=O)O)cn3-c2ccc(F)cc2)CC1 [Difloxacin HCl],60.2 ± 1,84.7,53.6 ± 2,190,115 ± 8.6,94.8,116 ± 9.9,71.6 ± 21,130 ± 23
Cl.Nc1c2c(nc3ccccc13)CCCC2 [Tacrine hydrochloride],81.8 ± 14,119,90.7 ± 4.3,97,87.7 ± 6.4,98.3,96.6 ± 4.1,76.3 ± 2.9,87.06 ± 0.45
Cc1cccc(-c2nn3c(c2-c2ccnc4ccc(C(N)=O)cc24)CCC3)n1,117 ± 2.1,90.1,115 ± 56,98.7,56.3 ± 6.4,89.8,73.1 ± 3.3,147 ± 41,111 ± 3
NS(=O)(=O)c1cc(C(=O)O)c(NCc2ccco2)cc1Cl [Furosemide],108 ± 7.4,126,98.4 ± 8.6,105,89.1 ± 17,94.5,83.56 ± 0.16,98.3 ± 1.4,78.9 ± 6.2
COc1ccc(C2CNC(=O)C2)cc1OC1CCCC1 (stereo unspecified) [Rolipram],130 ± 5.1,140,85.8 ± 11,106,175 ± 38,112,102 ± 18,101 ± 13,123 ± 19
COc1ccc2cccc(CCNC(C)=O)c2c1 [Agomelatine],92.5 ± 10,139,99.7 ± 4.7,92.4,89.4 ± 2.2,105,86.1 ± 12,89.9 ± 20,136 ± 11
CN(C)CCCN1c2ccccc2CCc2ccccc21.Cl [Imipramine (hydrochloride)],104 ± 14,88.1,84.9 ± 5.2,60,95.1 ± 1.8,119,90.4 ± 7.2,82.5 ± 12,79.7 ± 8.5
CC(C)(Oc1ccc(C2CC2(Cl)Cl)cc1)C(=O)O (stereo unspecified) [Ciprofibrate],96 ± 14,126,94.3 ± 11,79.4,110 ± 12,114,96.2 ± 2.9,120 ± 3.9,127 ± 15

Structure (SMILES),cell viability (HCI01),cell viability (HCI03),cell viability (HCI09),cell viability (HCI11),cell viability (HCI13),cell viability (HCI16),cell viability (UCD52),cell viability (WHIM2),cell viability (WHIM30)
Cc1cc(=O)n(-c2ccccc2)n1C [Antipyrine],110 ± 15,131,101 ± 10,103,88.6 ± 1.1,95.9,98.2 ± 7.5,106 ± 30,125 ± 11
Br.CN(C)CCC[C@]1(c2ccc(F)cc2)OCc2cc(C#N)ccc21 [Citalopram hydrobromide],103 ± 25,138,93.7 ± 14,108,103 ± 6.7,129,106 ± 9,94.2 ± 24,87.9 ± 8.7
CN(CCOc1ccc(NS(C)(=O)=O)cc1)CCc1ccc(NS(C)(=O)=O)cc1 [Dofetilide],101.7 ± 0.3,114,94.8 ± 5.2,94.2,97.8 ± 17,89.3,81.6 ± 13,90.2 ± 10,106 ± 5.1
C=C1CCN(C(C)C(O)(Cn2cncn2)c2ccc(F)cc2F)CC1 (stereo unspecified) [Efinaconazole],119 ± 22,148,83.3 ± 19,91.5,126 ± 8.9,165,85.4 ± 5.2,95.9 ± 5.9,161 ± 25
COc1ccc(CC2c3cc(OC)c(OC)cc3CC[N+]2(C)CCC(=O)OCCCCCOC(=O)CC[N+]2(C)CCc3cc(OC)c(OC)cc3C2Cc2ccc(OC)c(OC)c2)cc1OC.O=S(=O)([O-])c1ccccc1.O=S(=O)([O-])c1ccccc1 (stereo unspecified) [Atracurium Besylate],187 ± 100,110,87.1 ± 58,81,80.1 ± 19,145,126 ± 2.7,71.5 ± 12,97.1 ± 7
CC(Cc1ccc(O)c(O)c1)(NN)C(=O)O (stereo unspecified) [Carbidopa],116 ± 20,122,121 ± 20,79.8,119 ± 14,149,124 ± 9.1,81.6 ± 11,126 ± 6.2
Cc1cccn2c(=O)c(-c3nnn[n-]3)cnc12.[K+] [Pemirolast potassium],97.99 ± 0.96,98.7,84 ± 3.5,90.1,97.8 ± 29,108,92.2 ± 1.2,113 ± 7.9,93.4 ± 17
Cc1ccc(-c2ncc(Cl)cc2-c2ccc(S(C)(=O)=O)cc2)cn1 [Etoricoxib],107 ± 4.3,118,85.1 ± 16,79.9,96.7 ± 2.1,141,77.3 ± 3.4,143 ± 16,116 ± 13
CCN(CC)C(=S)SSC(=S)N(CC)CC [Disulfiram],140 ± 49,75.8,71.6 ± 4.1,66.5,90 ± 5.2,92.3,82.3 ± 8.8,102 ± 8,115 ± 14
Nc1ccn(CC(CO)OCP(=O)(O)O)c(=O)n1.O.O (stereo unspecified) [Cidofovir dihydrate],120 ± 9.9,136,109 ± 42,94.7,152 ± 12,96.8,88 ± 0.94,97 ± 24,81 ± 1.9
Cc1nnc(SCC2=C(C(=O)[O-])N3C(=O)[C@@H](NC(=O)Cn4cnnn4)[C@H]3SC2)s1.[Na+] [Cefazolin (sodium salt)],115 ± 6.6,131,97.4 ± 9.4,85.9,125 ± 18,126,119 ± 12,104 ± 6,129 ± 8.7
O=C(NCCN1CCOCC1)c1ccc(Cl)cc1,129.4 ± 0.71,171,114 ± 22,113,102 ± 2.1,110,109 ± 8.9,111 ± 16,138 ± 4
O=C([O-])C(O)C(O)C(O)C(O)C(O)CO.O=C([O-])C(O)C(O)C(O)C(O)C(O)CO.[Ca+2] (stereo unspecified) [Calcium Gluceptate],134 ± 3.3,162,112 ± 4.9,127,110 ± 8.2,124,87.2 ± 13,109 ± 3.2,141 ± 8.1
CC(NC(=O)Cc1cc(F)cc(F)c1)C(=O)NC(C(=O)OC(C)(C)C)c1ccccc1 (stereo unspecified),111 ± 14,115,64.1 ± 6.3,104,116 ± 9.7,130,60.1 ± 2.1,74.18 ± 0.26,123 ± 25
Cn1c(=O)c2[nH]cnc2n(C)c1=O.Cn1c(=O)c2[nH]cnc2n(C)c1=O.NCCN [Aminophylline],98 ± 18,95.2,93.6 ± 9.1,99.4,101 ± 5.1,75.8,72 ± 16,97.4 ± 7.5,92.5 ± 24
COc1ccc(C(=O)c2ccccc2)c(O)c1 [Oxybenzone],120 ± 26,141,111 ± 15,109,103 ± 8.8,128,117 ± 11,125 ± 6.8,137 ± 22
CCC(C)C(=O)OC1CC(C)C=C2C=CC(C)C(CCC3CC(O)CC(=O)O3)C21 (stereo unspecified) [Lovastatin],119 ± 27,115,88.2 ± 12,181,131 ± 14,142,50.7 ± 5.3,71.5 ± 6.6,93.17 ± 0.92
CN(CC=CC#CC(C)(C)C)Cc1cccc2ccccc12.Cl [Terbinafine HCl],93.6 ± 30,99,86.02 ± 0.12,81.6,73 ± 1.7,123,70.5 ± 7.4,62.8 ± 10,91.1 ± 1.7
C=CC[N+]1(C2CC3C4CCC5CC(O)C(N6CCOCC6)CC5(C)C4CCC3(C)C2OC(C)=O)CCCC1.[Br-] (stereo unspecified) [Rocuronium Bromide],100 ± 8.3,133,103 ± 3.9,102,115 ± 7.2,80.4,118 ± 8,99.8 ± 22,119 ± 7.7
